Experimental findings from PubChem BioAssay (EPA / NIEHS) are described below.

Values joined by “and” are separate entries in the source; they are usually repeats but may differ in a detail not shown here. Identical values can stand only once. Results filed as inconclusive are left out. Active and inactive are the calls of the source. Rule for the calls, unless noted: active = hit-call score of the fitted dose curve at least 0.9, where 1 is the maximum; inconclusive = response in the unintended direction; inactive = score below 0.9.

For test [1], the target named is rat CYP2A2, Cyp2a2 (gene 24895) (UniProt P15149). As to the kind of experiment: NVS_ADME_rCYP2A2: NovaScreen (NVS) CYP450-related Enzyme Activity (ADME) Assay for rat CYP2A2 (AID 2283116). Put shortly:
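Cell-free recombinant rat CYP2A2 activity with fluorogenic substrate, fluorescence read 0.2 h after dosing. Chemicals screened at 10 uM in duplicate, hits then run in concentration-response up to 20 uM; signal loss versus acetonitrile baseline.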

Test [2] deals with human AKT serine/threonine Kinase 1 (AKT1), AKT1 (gene 207) (UniProt P31749). As to the kind of experiment: NVS_ENZ_hAKT1: NovaScreen (NVS) Enzymatic Assay for human AKT serine/threonine Kinase 1 (AKT1) (AID 2283138). Put shortly:
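Signal loss relative to DMSO, measured by fluorescence after electrophoretic separation of substrate and product, indicates inhibition of recombinant enzyme. Readings at 1 h; screening at 25 uM, follow-up curves up to 50 uM.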

In test [3] the target is human Beta-secretase (BACE), BACE1 (gene 23621) (UniProt P56817). Put plainly: NVS_ENZ_hBACE: NovaScreen (NVS) Enzymatic Assay for human Beta-secretase (BACE) (AID 2283140).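 Note: hits are inhibitors that reduce fluorescent substrate signal versus DMSO.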 Put shortly: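 Recombinant BACE1 (SF9 extract) incubated with compound and fluorescent substrate, 1 h. Plates carried positive and DMSO negative controls. Initial single dose 25 uM, duplicate; confirmation by concentration series.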
human Beta-secretase (BACE), BACE1 (gene 23621), sequence (P56817 whole entry, looked up): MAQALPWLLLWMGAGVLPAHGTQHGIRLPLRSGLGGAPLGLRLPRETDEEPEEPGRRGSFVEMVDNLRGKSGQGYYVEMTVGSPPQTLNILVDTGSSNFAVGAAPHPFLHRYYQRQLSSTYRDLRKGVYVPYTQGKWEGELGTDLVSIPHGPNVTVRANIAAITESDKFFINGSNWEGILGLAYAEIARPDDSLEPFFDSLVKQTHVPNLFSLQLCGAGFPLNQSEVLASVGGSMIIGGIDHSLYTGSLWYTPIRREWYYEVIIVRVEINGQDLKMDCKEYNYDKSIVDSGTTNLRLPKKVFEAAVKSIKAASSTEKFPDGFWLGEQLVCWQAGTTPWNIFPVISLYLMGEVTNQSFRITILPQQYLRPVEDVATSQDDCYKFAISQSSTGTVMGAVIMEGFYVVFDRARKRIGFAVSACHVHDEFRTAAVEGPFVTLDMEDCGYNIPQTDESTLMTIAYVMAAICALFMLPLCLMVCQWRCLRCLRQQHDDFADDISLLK

For test [4], the target named is rat CYP2A1, Cyp2a1 (gene 24894) (UniProt P11711). As to the kind of experiment: NVS_ADME_rCYP2A1: NovaScreen (NVS) CYP450-related Enzyme Activity (ADME) Assay for rat CYP2A1 (AID 2283114; active = hit-call score of the fitted dose curve at least 0.9, where 1 is the maximum; inactive = score below 0.9). An outline of the steps:
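Recombinant rat CYP2A1, cell-free, fluorogenic substrate turnover read by fluorescence intensity 0.75 h after dosing. Primary screen at 10 uM in duplicate; actives rerun as concentration-response up to 20 uM; loss of signal versus acetonitrile control.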

In test [5] the target is rat CYP1A2, Cyp1a2 (gene 24297) (UniProt P04799). Put plainly: NVS_ADME_rCYP1A2: NovaScreen (NVS) CYP450-related Enzyme Activity (ADME) Assay for rat CYP1A2 (AID 2283115). Put shortly:
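Cell-free recombinant rat enzyme with fluorogenic substrate, read by fluorescence intensity 1 hour after dosing. Loss of signal versus acetonitrile negative control; primary screen at 10 uM in duplicate, actives followed in concentration series.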

Test [6] deals with rat CYP2C11, Cyp2c11 (gene 29277) (UniProt P08683). Put plainly: NVS_ADME_rCYP2C11: NovaScreen (NVS) CYP450-related Enzyme Activity (ADME) Assay for rat CYP2C11 (AID 2283118). Put shortly: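 Cell-free recombinant rat enzyme with fluorescent substrate; readout 0.33 h after dosing, loss of signal versus acetonitrile control. Initial duplicate single-point at 10 uM; actives rerun in concentration series.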

Test [7] has as its target rat CYP2D1, Cyp2d1 (gene 266684) (UniProt P10633). As to the kind of experiment: NVS_ADME_rCYP2D1: NovaScreen (NVS) CYP450-related Enzyme Activity (ADME) Assay for rat CYP2D1 (AID 2283122). Put shortly: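 Cell-free fluorescence enzyme-activity assay on extracted rat CYP2D1 protein, read 0.75 h after dosing. Primary screen in duplicate at 10 uM; qualifying chemicals then run in concentration-response to 20 uM max, loss-of-signal versus acetonitrile baseline.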

A further test has as its system rat CYP3A1, gene 25642. As to the kind of experiment: NVS_ADME_rCYP3A1: NovaScreen (NVS) CYP450-related Enzyme Activity (ADME) Assay for rat CYP3A1 (AID 2283126). An outline of the steps: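 Cell-free recombinant CYP assay with fluorescent substrate, read 0.5 h after dosing. Screened at 10 uM in duplicate, hits at up to 20 uM in concentration-response; loss of signal versus acetonitrile baseline.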

Test [8] addresses rat CYP3A2, Cyp3a2 (gene 266682) (UniProt P05183). Put plainly: NVS_ADME_rCYP3A2: NovaScreen (NVS) CYP450-related Enzyme Activity (ADME) Assay for rat CYP3A2 (AID 2283128). Put shortly:
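Cell-free rat CYP3A2 enzyme assay with fluorescent substrate, read 0.5 h after dosing. Primary duplicate screen at 10 uM; actives run in concentration-response up to 20 uM, relative to acetonitrile baseline.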

The target of test [9] is rat CYP2C12, Cyp2c12 (gene 25011) (UniProt P11510). Put plainly: NVS_ADME_rCYP2C12: NovaScreen (NVS) CYP450-related Enzyme Activity (ADME) Assay for rat CYP2C12 (AID 2283119). An outline of the steps:
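Cell-free recombinant rat CYP2C12 activity read by fluorescence 0.5 h after dosing; loss of signal versus acetonitrile control. Primary screen in duplicate at 10 uM; actives then run in concentration-response format.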

The subject of a further test is rat CYP2C6, gene 293989. As to the kind of experiment: NVS_ADME_rCYP2C6: NovaScreen (NVS) CYP450-related Enzyme Activity (ADME) Assay for rat CYP2C6 (AID 2283120). Put shortly:
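Cell-free recombinant rat CYP2C6 with fluorogenic substrate, read by fluorescence 1 h after dosing; acetonitrile as negative control. Primary screen at 10 uM in duplicate, actives then in concentration-response up to 20 uM.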

Test [10] concerns the target rat CYP2C13, Cyp2c13 (gene 171521) (UniProt P20814). As to the kind of experiment: NVS_ADME_rCYP2C13: NovaScreen (NVS) CYP450-related Enzyme Activity (ADME) Assay for rat CYP2C13 (AID 2283121). Put shortly:
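Recombinant rat CYP2C13 with fluorogenic substrate, 0.75 h cell-free incubation; primary screen in duplicate at 10 uM, actives followed in concentration series. Fluorescence loss relative to acetonitrile control indicates inhibition.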

Test [11] has as its target human Acetylcholinesterase (AChE), ACHE (gene 43) (UniProt P22303). Put plainly: NVS_ENZ_hAChE: NovaScreen (NVS) Enzymatic Assay for human Acetylcholinesterase (AChE) (AID 2283129). An outline of the steps: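 Cell-free colorimetric enzyme-activity assay; compounds read 0.33 hour after dosing, loss of signal vs DMSO baseline. Primary screen in duplicate at 25 uM single concentration, with active compounds retested in concentration series.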

Test [12] concerns the target human AKT serine/threonine Kinase 2 (AKT2), AKT2 (gene 208) (UniProt P31751). As to the kind of experiment: NVS_ENZ_hAKT2: NovaScreen (NVS) Enzymatic Assay for human AKT serine/threonine Kinase 2 (AKT2) (AID 2283141). An outline of the steps: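 Cell-free fluorescence/electrophoretic mobility shift readout of recombinant human AKT2 activity, 1 h after chemical dosing. Duplicate primary screen at 25 uM, then singleton concentration-response up to 50 uM; loss of signal versus DMSO baseline.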

Test [13] has as its target human Caspase 5 (CASP5), CASP5 (gene 838) (UniProt P51878). Put plainly: NVS_ENZ_hCASP5: NovaScreen (NVS) Enzymatic Assay for human Caspase 5 (CASP5) (AID 2283137). An outline of the steps: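 Cell-free protease assay with bacterially expressed CASP5 and a fluorescent substrate, measured at 2 h. Values fitted relative to DMSO as baseline, from concentration-response series topping at 50 uM.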

rat CYP1A2, Cyp1a2 (gene 24297), sequence (P04799 whole entry, looked up): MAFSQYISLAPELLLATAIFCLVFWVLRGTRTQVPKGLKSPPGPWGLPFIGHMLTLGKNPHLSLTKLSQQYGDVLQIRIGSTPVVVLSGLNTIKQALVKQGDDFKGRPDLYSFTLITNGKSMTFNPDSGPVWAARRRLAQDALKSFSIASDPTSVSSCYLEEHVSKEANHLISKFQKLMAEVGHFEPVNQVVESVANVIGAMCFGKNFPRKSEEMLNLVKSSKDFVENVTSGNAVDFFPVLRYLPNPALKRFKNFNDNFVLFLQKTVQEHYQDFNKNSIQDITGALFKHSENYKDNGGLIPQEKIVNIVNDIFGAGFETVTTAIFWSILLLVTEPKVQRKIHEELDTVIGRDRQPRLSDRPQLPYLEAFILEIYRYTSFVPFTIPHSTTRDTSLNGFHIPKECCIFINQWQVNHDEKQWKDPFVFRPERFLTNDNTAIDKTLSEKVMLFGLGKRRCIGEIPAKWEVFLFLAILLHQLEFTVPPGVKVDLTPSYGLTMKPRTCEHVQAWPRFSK
human AKT serine/threonine Kinase 1 (AKT1), AKT1 (gene 207), sequence (P31749 whole entry, looked up): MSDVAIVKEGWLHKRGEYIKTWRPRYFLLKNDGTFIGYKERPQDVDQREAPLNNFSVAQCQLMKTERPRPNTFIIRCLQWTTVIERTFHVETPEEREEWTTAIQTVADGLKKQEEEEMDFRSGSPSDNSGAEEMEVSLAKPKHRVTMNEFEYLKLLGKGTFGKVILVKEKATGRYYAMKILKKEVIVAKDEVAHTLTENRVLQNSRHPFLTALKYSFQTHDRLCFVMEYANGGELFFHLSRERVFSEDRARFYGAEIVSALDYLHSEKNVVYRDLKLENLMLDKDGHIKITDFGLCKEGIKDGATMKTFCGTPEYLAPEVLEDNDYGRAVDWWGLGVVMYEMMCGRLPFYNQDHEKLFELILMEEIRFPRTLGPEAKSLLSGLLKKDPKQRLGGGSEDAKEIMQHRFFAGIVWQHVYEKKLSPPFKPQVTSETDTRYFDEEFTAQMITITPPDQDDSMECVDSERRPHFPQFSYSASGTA
rat CYP2A2, Cyp2a2 (gene 24895), sequence (P15149 whole entry, looked up): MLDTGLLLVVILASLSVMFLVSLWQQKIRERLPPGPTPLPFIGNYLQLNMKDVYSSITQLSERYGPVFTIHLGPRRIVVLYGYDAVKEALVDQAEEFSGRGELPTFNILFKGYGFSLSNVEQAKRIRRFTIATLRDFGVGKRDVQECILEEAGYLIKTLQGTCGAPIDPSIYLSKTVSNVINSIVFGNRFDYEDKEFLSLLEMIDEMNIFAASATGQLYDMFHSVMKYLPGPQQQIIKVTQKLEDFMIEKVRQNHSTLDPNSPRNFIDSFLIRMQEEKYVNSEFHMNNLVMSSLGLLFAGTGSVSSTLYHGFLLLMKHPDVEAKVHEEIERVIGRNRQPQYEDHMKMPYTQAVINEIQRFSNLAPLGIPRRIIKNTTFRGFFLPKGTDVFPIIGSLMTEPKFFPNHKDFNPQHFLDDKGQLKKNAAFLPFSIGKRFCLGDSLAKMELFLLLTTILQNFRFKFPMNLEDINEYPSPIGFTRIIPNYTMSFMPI
rat CYP2A1, Cyp2a1 (gene 24894), sequence (P11711 whole entry, looked up): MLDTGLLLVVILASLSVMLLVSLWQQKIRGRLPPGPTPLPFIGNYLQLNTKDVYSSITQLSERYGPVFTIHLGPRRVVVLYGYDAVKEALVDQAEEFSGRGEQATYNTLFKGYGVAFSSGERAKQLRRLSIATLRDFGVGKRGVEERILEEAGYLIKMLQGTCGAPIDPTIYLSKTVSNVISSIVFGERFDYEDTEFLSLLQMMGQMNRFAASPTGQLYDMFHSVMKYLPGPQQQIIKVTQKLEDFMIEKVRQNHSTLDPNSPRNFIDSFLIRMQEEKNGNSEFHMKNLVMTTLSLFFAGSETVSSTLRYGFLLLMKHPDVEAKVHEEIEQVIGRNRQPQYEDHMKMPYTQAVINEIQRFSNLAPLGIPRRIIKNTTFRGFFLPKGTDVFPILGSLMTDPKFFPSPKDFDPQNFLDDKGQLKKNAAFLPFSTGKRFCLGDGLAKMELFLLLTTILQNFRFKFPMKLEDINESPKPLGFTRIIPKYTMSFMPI
rat CYP2C13, Cyp2c13 (gene 171521), sequence (P20814 whole entry, looked up): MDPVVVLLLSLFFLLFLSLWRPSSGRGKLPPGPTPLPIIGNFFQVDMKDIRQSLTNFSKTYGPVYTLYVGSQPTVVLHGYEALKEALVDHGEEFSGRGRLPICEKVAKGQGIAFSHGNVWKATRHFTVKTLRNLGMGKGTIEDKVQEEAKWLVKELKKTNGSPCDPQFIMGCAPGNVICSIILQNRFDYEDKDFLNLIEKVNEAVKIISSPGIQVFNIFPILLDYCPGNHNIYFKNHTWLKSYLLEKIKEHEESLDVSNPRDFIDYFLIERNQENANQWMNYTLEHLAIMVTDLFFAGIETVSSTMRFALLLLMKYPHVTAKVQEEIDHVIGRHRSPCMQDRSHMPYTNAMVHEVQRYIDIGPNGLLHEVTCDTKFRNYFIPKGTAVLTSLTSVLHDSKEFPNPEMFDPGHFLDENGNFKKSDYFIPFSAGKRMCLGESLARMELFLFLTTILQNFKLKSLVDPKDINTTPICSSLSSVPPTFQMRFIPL
human Acetylcholinesterase (AChE), ACHE (gene 43), sequence (P22303 whole entry, looked up): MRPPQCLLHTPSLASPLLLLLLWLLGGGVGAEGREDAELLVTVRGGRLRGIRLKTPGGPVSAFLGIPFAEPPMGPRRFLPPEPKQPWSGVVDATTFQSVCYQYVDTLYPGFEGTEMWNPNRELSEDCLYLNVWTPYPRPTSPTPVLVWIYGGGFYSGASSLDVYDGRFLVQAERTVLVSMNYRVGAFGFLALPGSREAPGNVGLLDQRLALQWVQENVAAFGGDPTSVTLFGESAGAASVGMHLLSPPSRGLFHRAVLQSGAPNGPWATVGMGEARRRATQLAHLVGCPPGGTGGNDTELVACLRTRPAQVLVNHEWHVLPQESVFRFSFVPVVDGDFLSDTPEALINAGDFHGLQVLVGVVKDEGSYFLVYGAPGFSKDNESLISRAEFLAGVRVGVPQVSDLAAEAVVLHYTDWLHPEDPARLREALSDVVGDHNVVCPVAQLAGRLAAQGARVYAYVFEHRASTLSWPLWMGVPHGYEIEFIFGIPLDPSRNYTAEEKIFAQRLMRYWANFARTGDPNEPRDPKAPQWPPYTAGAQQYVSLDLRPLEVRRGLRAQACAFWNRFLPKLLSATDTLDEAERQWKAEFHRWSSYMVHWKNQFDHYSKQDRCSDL
rat CYP3A2, Cyp3a2 (gene 266682), sequence (P05183 whole entry, looked up): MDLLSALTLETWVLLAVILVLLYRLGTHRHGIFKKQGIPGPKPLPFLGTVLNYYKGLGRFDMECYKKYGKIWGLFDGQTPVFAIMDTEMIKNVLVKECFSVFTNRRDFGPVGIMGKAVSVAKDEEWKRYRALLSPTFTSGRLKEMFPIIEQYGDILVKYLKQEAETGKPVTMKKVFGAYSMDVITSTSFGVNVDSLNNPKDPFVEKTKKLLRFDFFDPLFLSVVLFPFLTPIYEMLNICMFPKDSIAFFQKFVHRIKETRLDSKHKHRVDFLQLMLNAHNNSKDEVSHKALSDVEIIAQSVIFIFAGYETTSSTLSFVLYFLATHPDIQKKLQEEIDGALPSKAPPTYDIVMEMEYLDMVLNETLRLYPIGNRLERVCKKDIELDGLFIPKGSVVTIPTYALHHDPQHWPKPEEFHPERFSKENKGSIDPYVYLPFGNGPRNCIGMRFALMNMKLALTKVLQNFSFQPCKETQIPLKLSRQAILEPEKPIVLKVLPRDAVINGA
rat CYP2D1, Cyp2d1 (gene 266684), sequence (P10633 whole entry, looked up): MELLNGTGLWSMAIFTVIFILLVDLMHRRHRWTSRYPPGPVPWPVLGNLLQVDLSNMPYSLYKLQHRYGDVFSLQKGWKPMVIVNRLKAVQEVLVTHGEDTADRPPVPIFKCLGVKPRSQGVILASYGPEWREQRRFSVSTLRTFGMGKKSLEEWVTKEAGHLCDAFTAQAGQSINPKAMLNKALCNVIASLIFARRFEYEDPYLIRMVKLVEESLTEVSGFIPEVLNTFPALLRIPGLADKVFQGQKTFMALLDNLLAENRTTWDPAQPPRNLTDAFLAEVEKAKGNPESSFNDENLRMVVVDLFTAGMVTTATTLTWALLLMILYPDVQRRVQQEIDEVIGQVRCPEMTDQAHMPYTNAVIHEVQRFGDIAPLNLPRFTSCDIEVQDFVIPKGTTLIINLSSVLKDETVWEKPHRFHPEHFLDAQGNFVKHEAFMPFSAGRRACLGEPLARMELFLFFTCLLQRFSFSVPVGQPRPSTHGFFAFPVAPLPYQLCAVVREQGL

As to `CCCCOC(=O)c1ccccc1C(=O)OCCCC`, the outcome in [1], in test [2] and in test [3] was inactive.

With `CC(C)Oc1cc(-n2nc(C(C)(C)C)oc2=O)c(Cl)cc1Cl`, in test [3], the molecule was called inactive.

Turning to `Cc1ccc(-c2c(Cl)nc(C#N)n2S(=O)(=O)N(C)C)cc1`, the AC50 in [4] is 7380 nM (active); in [6], 6130 nM (active); in test [7], 13000 nM (active); with rat CYP3A1, gene 25642, 2.88 µM (active); in [8], 1100 nM (active). For the same molecule, the result in test [5], in test [2] and in [3] was inactive.

With `CC1=C(C(=O)Nc2ccccc2)SCCO1`, the AC50 in test [4] was 6720 nM (active). Also, in test [5], the molecule was called inactive.

For `CN(C)C(=S)SSC(=S)N(C)C`, the AC50 in [4] was 2830 nM (active); in test [9], 1980 nM (active); in the test on rat CYP2C6, gene 293989, 1280 nM (active); in test [10], 991 nM (active); in the test on rat CYP3A1, gene 25642, 3.2 µM (active); in test [8] it was 2420 nM (active). Further, the concentration at half-maximal activity (AC50) in [11] was 10600 nM (active). Also, in test [5], the molecule was called inactive.

`COc1nc(C)nc(NC(=O)NS(=O)(=O)c2ccccc2CCC(F)(F)F)n1`: the AC50 in the test on rat CYP3A1, gene 25642 was 7.5 µM (active) and 7.14 µM (active) and 7.37 µM (active). Besides, in [12], the result was inactive.

Take `CCCC1COC(Cn2cncn2)(c2ccc(Cl)cc2Cl)O1` (configuration not stated): the half-maximal activity concentration (AC50) is 106 nM (active) and 102 nM (active) in test [1]; 1450 nM (active) in [6]; 2450 nM (active) in the test on rat CYP2C6, gene 293989; 6880 nM (active) in test [7]; 2.08 µM (active) with rat CYP3A1, gene 25642. Besides, the result in test [13] was inactive.

Regarding `COC(=O)C=C(C)OP(=O)(OC)OC`, the AC50 in test [11] is 6000 nM (active).

With `CCNc1nc(Cl)nc(NC(C)C)n1`, in [1], the outcome was inactive.

As for `CON(C)C(=O)Nc1ccc(Cl)c(Cl)c1`, the outcome was “inactive” in [5]; “inactive” with rat CYP3A1, gene 25642; “inactive” in [2]. For the same molecule, in test [10], the AC50 is 8.64 µM (active) and 6.6 µM (active).

As for `COC(=O)c1ccccc1C(=O)OC`, the molecule was called inactive in test [4].
